Measurements from PubChem BioAssay.
Activity calls are given as the source filed them.

How the values were obtained:
Albumin (Bos taurus) = Albumin (Bos taurus) (UniProt P02769); assay: bovine serum albumin binders on microarray, profiling panel, artefact control for SMM control protein annotation, biochemical, small-molecule microarray, Alexa647 label, 635/667 nm fluorescence (AID 1118); details: BSA-A647 binding, fluorescence 635 nm, higher = more signal;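 also: score merges 667 nm emission intensity and signal-to-noise per printed compound spot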
[1] = small-molecule microarray binders of probe aXIP, primary screen, biochemical, NeuroSMM set, 635/667 nm fluorescence (AID 1119); details: higher = more signal, called active from +8 up or from −8 down;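 also: probe is the protein aXip251-270 applied at 1 µg/mL to compound-printed slides; binding of probe to printed compounds measured as 667 nm fluorescence plus signal to noise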
[2] = small-molecule binders of probe aNOTCH3, primary screen, biochemical, small-molecule microarray, 635/667 nm fluorescence (AID 1120); details: higher = more signal;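 also: probe is a biotin-tagged antibody raised against NOTCH3 rather than NOTCH3 protein; score merges spot fluorescence near 667 nm with spot signal to noise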
[3] = small-molecule binders of probe aNOTCH2, primary screen, biochemical, small-molecule microarray, 635/667 nm fluorescence (AID 1121); details: higher = more signal;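 also: score merges feature fluorescence read at 667 nm with its signal to noise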
[4] = molecular target: Carbonic anhydrase 2 (Homo sapiens) (UniProt P00918); assay: CAII small-molecule binders, profiling panel, biochemical, small-molecule microarray, Alexa647-labelled CAII (AID 1122); details: CAII-A647 binding fluorescence, higher = more signal
[5] = COS7 lysate on small-molecule microarray, probe aHis, 635 nm (AID 1123); details: COS7 cell lysate, fluorescence, higher = more signal;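 also: z-score combines 667nm fluorescence intensity with signal-to-noise per printed compound spot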
[6] = compound binding in COS7 lysate, probe aLAP1, primary screen, cell lysate, small-molecule microarray (AID 1124); details: probe aLAP1, fluorescence, higher = more signal;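 also: lysate comes from COS7 cells expressing LAP1 and is applied at 0.3 µg/mL; score merges spot fluorescence near 667 nm with signal-to-noise over triplicate slides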
Sam68 (KHDRBS1) = assay: Sam68 small-molecule binders, primary screen, biochemical, small-molecule microarray, 635 nm fluorescence (AID 1125); details: small-molecule microarray binding, higher = more signal;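 also: score merges 667 nm channel intensity with signal to noise over triplicate slides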
[7] = tested on: Chordin-like protein 2 (CHRDL2); assay: CHRDL2 small-molecule binders, primary screen, biochemical, small-molecule microarray, 635 nm fluorescence (AID 1126); details: small-molecule microarray binding, fluorescence 635 nm; higher = more signal;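 also: printed compound slides probed with Chrdl2 protein at 4 µg/mL for 1 h at 4 C; score merges 667 nm emission intensity with signal to noise over three replicate slides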
[8] = molecular target: Concanavalin-A (Canavalia ensiformis) (UniProt P02866); assay: ConA small-molecule binders, primary screen, artefact control for SMM control protein annotation, biochemical, small-molecule microarray, Alexa647 label, 635 nm (AID 1127); details: ConA-A647 binding fluorescence, higher = more signal;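 also: z combines 667 nm emission intensity with signal-to-noise across three replicate slides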
[9] = anti-His antibody binders, primary screen, artefact control for SMM control protein annotation, biochemical, small-molecule microarray, 635 nm fluorescence (AID 1128); details: anti-His Alexa647 antibody binding, higher = more signal;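 also: score merges feature fluorescence with signal-to-noise for each printed compound spot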
[10] = tested on: Human papillomavirus type 1a E7 protein (residues 1-88); assay: HPV1a E7 small-molecule binders, primary screen, biochemical, small-molecule microarray, residues 1-88, 635 nm (AID 1129); details: small-molecule microarray binding, fluorescence 635 nm; higher = more signal
[11] = molecular target: Focal adhesion kinase 1 (Homo sapiens) (UniProt Q05397); assay: small-molecule microarray binders of FAK, primary screen, biochemical, 635/667 nm fluorescence, BSA, DTT (AID 1130); details: PTK2 binding, 635 nm fluorescence, higher = more signal;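 also: composite of spot emission at 667 nm and signal to noise over triplicate slides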
[12] = tested on: Fibrinogen (Alexa647-labelled); assay: fibrinogen binders on compound microarrays, profiling panel, artefact control for SMM control-protein annotation, biochemical, small-molecule microarray, 635/667 nm fluorescence (AID 1131); details: fibrinogen-A647 binding fluorescence, higher = more signal;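 also: z-score merges 667 nm fluorescence with per-spot signal-to-noise over triplicate slides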
[13] = molecular target: Follistatin (Homo sapiens) (UniProt P19883); assay: follistatin binders on small-molecule microarrays, primary screen, biochemical, small-molecule microarray, 635/667 nm fluorescence (AID 1132); details: FST binding, 635 nm fluorescence, higher = more signal
[14] = molecular target: Fibroblast growth factor 2 (Homo sapiens) (UniProt P09038); assay: FGF2 binders on small-molecule microarrays, primary screen, biochemical, small-molecule microarray, 635/667 nm fluorescence (AID 1133); details: small-molecule microarray binding, FGF2, fluorescence 635/667; higher = more signal
[15] = mitochondrial membrane potential change in A549 cells, profiling panel, cell-based, JC-1 fluorescence, basal, 24 h, 100 nL (AID 1138); details: higher = more signal;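 also: A549 lung adenocarcinoma cells under basal conditions with no added stimulus; test concentration not given here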
Lefty1 = Lefty1 binders on small-molecule microarrays, primary screen, biochemical, small-molecule microarray, 635/667 nm fluorescence (AID 1139); details: small-molecule microarray binding, fluorescence 635/667; higher = more signal
[16] = tested on: wheat germ agglutinin (Triticum aestivum), Alexa647-labelled; assay: wheat germ agglutinin binders on compound microarrays, profiling panel, artefact control for SMM control-protein annotation, biochemical, small-molecule microarray, 635/667 nm fluorescence (AID 1140); details: WGA-A647 binding, 635 nm fluorescence, higher = more signal;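 also: score merges 667 nm feature emission with signal to noise over triplicate slides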
[17] = molecular target: Luciferin 4-monooxygenase (Photinus pyralis) (UniProt P08659); assay: firefly luciferase enzyme inhibitors, primary screen, biochemical, luminescence, purified enzyme, 2006 set (AID 1141); details: SteadyGlo luminescence, 30 min, higher = more signal, called active from +8 up or from −8 down;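 also: cell-free assay with purified firefly luciferase at 100 ng per well in PBS; test concentration not given here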
Chain of Luciferin 4-monooxygenase (Photinus pyralis) (P08659 whole entry, looked up): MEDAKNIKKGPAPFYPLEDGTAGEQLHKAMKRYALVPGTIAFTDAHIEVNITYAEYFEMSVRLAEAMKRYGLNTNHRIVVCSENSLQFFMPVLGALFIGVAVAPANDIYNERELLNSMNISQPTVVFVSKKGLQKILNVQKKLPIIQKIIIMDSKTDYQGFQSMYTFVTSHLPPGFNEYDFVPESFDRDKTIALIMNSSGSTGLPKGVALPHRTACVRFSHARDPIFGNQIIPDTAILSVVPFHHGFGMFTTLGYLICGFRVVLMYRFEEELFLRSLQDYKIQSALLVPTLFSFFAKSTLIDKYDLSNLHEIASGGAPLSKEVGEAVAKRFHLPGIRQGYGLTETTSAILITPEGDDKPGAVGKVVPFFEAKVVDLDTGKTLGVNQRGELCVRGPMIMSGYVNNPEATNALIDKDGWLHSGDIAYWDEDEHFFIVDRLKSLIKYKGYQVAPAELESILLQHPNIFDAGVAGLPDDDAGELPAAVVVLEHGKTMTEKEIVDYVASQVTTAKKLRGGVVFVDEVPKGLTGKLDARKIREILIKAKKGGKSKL

Chain of Fibroblast growth factor 2 (Homo sapiens) (P09038 whole entry, looked up): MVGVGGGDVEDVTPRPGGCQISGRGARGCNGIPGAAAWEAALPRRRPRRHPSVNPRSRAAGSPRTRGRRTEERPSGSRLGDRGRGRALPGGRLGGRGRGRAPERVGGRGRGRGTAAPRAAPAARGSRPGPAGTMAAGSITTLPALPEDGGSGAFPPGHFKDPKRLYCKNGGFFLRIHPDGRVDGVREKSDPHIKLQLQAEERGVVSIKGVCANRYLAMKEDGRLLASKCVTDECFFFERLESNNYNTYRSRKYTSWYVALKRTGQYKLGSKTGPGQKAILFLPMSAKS
Chain of Albumin (Bos taurus) (P02769 whole entry, looked up): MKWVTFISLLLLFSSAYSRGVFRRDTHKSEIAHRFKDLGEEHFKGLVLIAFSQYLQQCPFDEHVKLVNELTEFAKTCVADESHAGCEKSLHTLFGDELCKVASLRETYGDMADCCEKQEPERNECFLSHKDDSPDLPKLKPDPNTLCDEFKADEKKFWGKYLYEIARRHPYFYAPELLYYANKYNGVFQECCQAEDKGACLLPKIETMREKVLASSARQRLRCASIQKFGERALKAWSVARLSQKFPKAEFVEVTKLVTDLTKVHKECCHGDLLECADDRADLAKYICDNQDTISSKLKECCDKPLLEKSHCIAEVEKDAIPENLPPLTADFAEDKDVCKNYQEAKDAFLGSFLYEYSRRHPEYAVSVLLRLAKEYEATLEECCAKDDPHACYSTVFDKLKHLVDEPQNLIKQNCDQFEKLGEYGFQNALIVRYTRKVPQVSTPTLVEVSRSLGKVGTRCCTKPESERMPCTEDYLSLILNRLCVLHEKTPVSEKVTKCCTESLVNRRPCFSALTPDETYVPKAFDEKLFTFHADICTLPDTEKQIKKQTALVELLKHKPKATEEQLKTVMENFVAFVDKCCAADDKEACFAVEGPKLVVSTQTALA
Chain of Focal adhesion kinase 1 (Homo sapiens) (Q05397 whole entry, looked up): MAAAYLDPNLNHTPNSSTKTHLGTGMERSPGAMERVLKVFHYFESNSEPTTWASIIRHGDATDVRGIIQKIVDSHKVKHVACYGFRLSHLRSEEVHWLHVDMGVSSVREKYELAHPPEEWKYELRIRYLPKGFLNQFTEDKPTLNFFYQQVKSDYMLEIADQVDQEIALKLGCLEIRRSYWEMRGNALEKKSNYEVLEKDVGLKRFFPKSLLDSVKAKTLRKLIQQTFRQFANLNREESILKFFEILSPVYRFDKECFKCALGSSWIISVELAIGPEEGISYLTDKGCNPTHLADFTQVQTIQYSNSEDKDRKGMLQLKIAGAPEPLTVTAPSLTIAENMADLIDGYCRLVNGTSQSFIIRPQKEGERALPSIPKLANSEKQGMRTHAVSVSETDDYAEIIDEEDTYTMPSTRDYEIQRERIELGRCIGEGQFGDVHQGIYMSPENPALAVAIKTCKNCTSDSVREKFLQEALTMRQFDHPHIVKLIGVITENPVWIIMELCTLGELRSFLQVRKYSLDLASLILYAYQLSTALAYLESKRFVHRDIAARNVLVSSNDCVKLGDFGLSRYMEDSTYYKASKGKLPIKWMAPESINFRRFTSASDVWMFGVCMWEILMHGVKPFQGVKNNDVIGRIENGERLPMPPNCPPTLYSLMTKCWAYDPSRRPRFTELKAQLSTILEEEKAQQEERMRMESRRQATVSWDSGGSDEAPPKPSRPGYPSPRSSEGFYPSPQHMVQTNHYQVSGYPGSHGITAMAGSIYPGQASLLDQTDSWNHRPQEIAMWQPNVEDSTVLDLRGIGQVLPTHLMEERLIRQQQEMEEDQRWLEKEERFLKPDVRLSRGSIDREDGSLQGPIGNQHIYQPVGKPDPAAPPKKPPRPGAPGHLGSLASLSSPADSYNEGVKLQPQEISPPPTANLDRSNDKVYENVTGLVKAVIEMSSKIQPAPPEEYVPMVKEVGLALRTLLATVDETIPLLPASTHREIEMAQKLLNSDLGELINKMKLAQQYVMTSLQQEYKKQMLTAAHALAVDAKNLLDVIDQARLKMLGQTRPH
Chain of Concanavalin-A (Canavalia ensiformis) (P02866 whole entry, looked up): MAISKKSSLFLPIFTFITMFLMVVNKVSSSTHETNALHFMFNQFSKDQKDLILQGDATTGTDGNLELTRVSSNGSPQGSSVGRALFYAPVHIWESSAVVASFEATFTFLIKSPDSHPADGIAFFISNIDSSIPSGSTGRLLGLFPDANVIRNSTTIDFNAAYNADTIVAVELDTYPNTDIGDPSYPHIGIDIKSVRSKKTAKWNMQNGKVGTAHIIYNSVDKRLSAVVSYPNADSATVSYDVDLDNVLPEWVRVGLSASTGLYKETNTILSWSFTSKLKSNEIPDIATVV
Chain of Follistatin (Homo sapiens) (P19883 whole entry, looked up): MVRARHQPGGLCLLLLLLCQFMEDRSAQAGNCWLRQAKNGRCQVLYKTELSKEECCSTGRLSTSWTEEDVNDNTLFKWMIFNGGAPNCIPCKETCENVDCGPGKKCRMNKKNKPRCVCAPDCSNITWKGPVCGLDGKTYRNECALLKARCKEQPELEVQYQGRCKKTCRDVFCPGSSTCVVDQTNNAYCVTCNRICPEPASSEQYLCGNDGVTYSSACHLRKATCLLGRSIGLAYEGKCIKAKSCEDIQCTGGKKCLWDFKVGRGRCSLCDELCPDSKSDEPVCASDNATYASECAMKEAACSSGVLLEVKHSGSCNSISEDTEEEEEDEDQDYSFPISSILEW

| Structure (SMILES) | composite z-score (Albumin (Bos taurus)) | composite Z-score [1] | composite z-score [2] | composite z-score [3] | composite z-score [4] | composite z-score [5] | composite z-score [6] | composite z-score (Sam68 (KHDRBS1)) | composite z-score [7] | composite z-score [8] | composite z-score [9] | composite z-score [10] | composite z-score [11] | composite z-score [12] | composite z-score [13] | composite z-score [14] | z-score [15] | composite z-score (Lefty1) | composite z-score [16] | z-score [17] |
| --- | --- | --- | --- | --- | --- | --- | --- | --- | --- | --- | --- | --- | --- | --- | --- | --- | --- | --- | --- | --- |
| CC(C)[C@@H](OCc1ccccc1)[C@H](C)CON=C1[C@H]2CCn3c(=O)n(-c4ccccc4)c(=O)n3[C@H]2[C@H](O)[C@@H]2O[C@H]12 | 0.667 | 0.382 (inactive) | -0.0072 | -0.0527 | -0.0291 | 0.476 | -0.219 | 0.593 | 0.427 | -0.0949 | 2.57 | 0.246 | 0.0884 | -0.0016 | 0.759 | 0.324 | -0.139 | 0.689 | 0.192 | 0.0981 (inactive) |
| COc1ccc(COC(=O)NN=C2C[C@@H](O)[C@@H](O)[C@@H]3[C@@H]4C(=O)N(Cc5ccccc5)C(=O)[C@@H]4CC[C@@H]23)cc1 | -0.0233 | -0.185 (inactive) | -0.0362 | -0.182 | -0.359 | 0.275 | -0.23 | 0.389 | 0.172 | 0.0738 | 0.57 | 0.343 | 0.0398 | -0.113 | 0.364 | 0.164 | 0.485 | 0.292 | -0.0049 | 0.778 (inactive) |
| C=CC[C@@H]1C=CC(ON=C(C)C)[C@@H](CO)O1 (stereo not given in full) | -0.282 | 0.112 (inactive) | -0.0288 | -0.19 | -0.341 | -0.301 | -0.178 | -1.11 | -0.213 | -0.0875 | 3.16 | -0.901 | 0.0886 | -0.445 | -0.356 | -0.458 | 0.178 | -0.0561 | -0.0488 | -0.0424 (inactive) |
| CCOC(=O)[C@H](Cc1ccccc1)NC(=O)CCC1CC(OC(=O)NCc2ccc3c(c2)OCO3)CC2(CCCC(COC(=O)NCCc3ccc(Cl)cc3)O2)O1 (stereo not given in full) | 0.581 | 0.264 (inactive) | 0.0591 | -0.125 | 0.151 | 0.454 | 0.0158 | 1.3 | 0.43 | 0.814 | 0.0231 | 0.908 | 0.762 | 0.755 | 0.749 | 0.303 | 0.05 | 1.03 | 0.335 | -0.144 (inactive) |
| CCN1C(=O)[C@H]2[C@H]3[C@H](O)[C@H](O)CC(=NO[C@@H](C)c4cc(-c5c(C)cc(C)cc5C)no4)[C@@H]3CC[C@H]2C1=O | 0.581 | -0.0662 (inactive) | 0.051 | -0.0562 | 0.465 | 1.11 | 0.693 | 1.3 | 0.333 | 1.02 | -0.185 | 0.918 | 0.23 | 0.813 | 0.809 | 1.08 | 0.474 | 0.922 | 1.01 | 1.06 (inactive) |
| CO[C@@H]1COC(=O)[C@H](CCSC)NC(=O)CC=C[C@@H](C)COC(=O)[C@@H]2CCCN2C(=O)CC=C[C@H]1C | -1.43 | 0.605 (inactive) | 0.0306 | -0.199 | -0.291 | -0.462 | -0.328 | 0.34 | 0.946 | -0.353 | 0.0289 | 0.258 | -0.702 | -1.13 | 0.779 | 0.889 | 0.215 | 1.15 | -1.37 | -0.0167 (inactive) |
| COC(=O)[C@H](C)NC(=O)CCC1CC(OC(=O)NCCc2ccc(F)cc2)CC2(CCCC(COC(=O)NCCc3ccccc3OC)O2)O1 (stereo not given in full) | 0.335 | 0.353 (inactive) | -0.0288 | -0.0061 | 0.244 | 1.25 | 0.0635 | 1.29 | 0.559 | 0.924 | 0.706 | 1.12 | 0.0694 | 0.733 | 1.18 | 0.591 | 0.625 | 0.554 | 0.432 | 0.484 (inactive) |
| CCOC(=O)[C@H](CC(C)C)NC(=O)CCC1CC(OC(=O)NCc2ccc3c(c2)OCO3)CC2(CCCC(COC(=O)NCCOc3ccccc3)O2)O1 (stereo not given in full) | 0.232 | -0.198 (inactive) | 0.0469 | -0.178 | 0.166 | 1.22 | -0.248 | 1.33 | 0.99 | 1.14 | 0.424 | 1.17 | 0.0776 | 1.01 | 0.829 | 0.846 | 0.574 | 1.61 | 0.598 | 0.547 (inactive) |
| COc1ccc(O[C@H]2C=C[C@@H](c3ccccc3)O[C@@H]2CO)cc1 | -0.311 | -0.0521 (inactive) | 0.0762 | -0.104 | 0.131 | -0.209 | 0.0797 | -0.713 | 0.495 | 0.304 | -0.457 | -0.145 | -0.363 | -0.0957 | 0.36 | 0.363 | 0.319 | 0.479 | -0.126 | -0.162 (inactive) |
| CCOC(=O)CCN1C(=O)[C@H]2[C@H]3[C@H](O)[C@H](O)CC(=NO[C@@H]4O[C@H](CO)[C@@H](O)[C@H](O)[C@H]4O)[C@H]3CC[C@H]2C1=O | 0.0221 | -0.048 (inactive) | -0.15 | -0.113 | 0.197 | 0.174 | -0.0363 | 0.201 | 0.52 | 0.487 | 0.919 | 0.544 | 0.068 | 0.551 | 0.0489 | 0.599 | -0.658 | 0.49 | -0.104 | 0.493 (inactive) |
